Experiment [1] can be described thus: AP1 Signaling Pathway (AID 357). Also: % is scaled to controls: 0 for no effect and ±100 for the full control effect. Particulars: ME-180 AP-1-bla reporter, EGF-induced, beta-lactamase ratio, 5 h; at 17.2 µM (top of the series) unless noted. A digest of the protocol: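 Cells are seeded overnight, exposed to compound titrations and an EC50 level of EGF for 5 hours at 37 °C, then loaded with CCF4 dye for 2.5 hours. Beta-lactamase activity under the AP-1 element is read as a blue/green ratio.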

Experiment [2] is described as follows: NFAT Signaling Pathway (AID 444).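 Also: carbachol stimulus at about its EC50 of 1 µM final; % is scaled to controls: 0 for no effect and ±100 for the full control effect.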 Particulars: Jurkat NFAT-bla M1, carbachol, beta-lactamase ratio, 5 h; at 17.2 µM (top of the series) unless noted. In short, it runs like this:
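Jurkat cells with NFAT-driven β-lactamase reporter and co-expressed M1 receptor, stimulated with carbachol (final 1 uM, ~EC50), compound titration, 5 h at 37 °C. CCF4 loaded 1 h at RT; 460/530 nm ratio gave %activity and AC50.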

Experiment [3] in a line: Stat Signaling Pathway (AID 446).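 Also: ME-180 cervical cancer cells given 40 pM IL-6 alongside compound; SIE-controlled beta-lactamase reporter measured as 460/530 nm FRET emission ratio; % is scaled to controls: 0 for no effect and ±100 for the full control effect.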 In short, it runs like this: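 ME-180 cells carrying a SIE-driven beta-lactamase reporter are stimulated with 40 pM IL-6 for 5 h at 37C in the presence of compound. The 460/530 nm FRET substrate ratio is read after 2.5 h at RT. Data are normalised to 300 pM IL-6 and to 125 nM JAK inhibitor controls.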
Experiment [4] has as its target Glucocorticoid receptor (Homo sapiens) (UniProt P04150). Kind of experiment: GR-GFP Redistribution (AID 450;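 active = compounds whose dose series gives a full or clear partial fitted curve of increased nuclear translocation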; also: potency is read from the fitted curve at half-maximal effect). Particulars: U2OS GR-GFP nuclear translocation, laser cytometry, 2 h.
A short description of experiment [5]: qHTS Assay for Identification of Small Molecule Agonists for Hypoxia Response Element Signaling Pathway (AID 914; active = well fitted activation curve with a large enough effect in the signal ratio, with a control signal flat, not every such curve was filed as active; the % refers to the signal ratio; also: % of control where 0% means no effect). The following applies: ME-180 (cervical carcinoma) HRE-bla reporter, beta-lactamase ratio, CoCl2, 17 h; activation: active compounds read high. In short, it runs like this:
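Positive modulation of EC50 CoCl2-induced hypoxia response element signaling is measured in ME-180 cells with a beta-lactamase reporter. Compounds are titrated, incubation runs 17 hours, and %Activity derives from the blue/green ratio.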

The target in experiment [6] is 3',5'-cyclic-AMP phosphodiesterase 4B (Homo sapiens) (UniProt Q07343). Kind of experiment: qHTS Assay for Inhibitors of PDE-IV (AID 607; active = well fitted activation curve with a large enough effect in the main read-out, with a control signal flat, not every such curve was filed as active; also: % of control where 0% means no effect). In short, it runs like this: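 HEK293 ACTOne cells with CNG channel (1000/well), endogenous PDE4; membrane potential dye, compounds up to 22.9 uM final. Fluorescence Ex 535/Em 590; RO 20-1724 (100 uM final) as reference.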
3',5'-cyclic-AMP phosphodiesterase 4B (Homo sapiens), sequence (Q07343 whole entry, looked up): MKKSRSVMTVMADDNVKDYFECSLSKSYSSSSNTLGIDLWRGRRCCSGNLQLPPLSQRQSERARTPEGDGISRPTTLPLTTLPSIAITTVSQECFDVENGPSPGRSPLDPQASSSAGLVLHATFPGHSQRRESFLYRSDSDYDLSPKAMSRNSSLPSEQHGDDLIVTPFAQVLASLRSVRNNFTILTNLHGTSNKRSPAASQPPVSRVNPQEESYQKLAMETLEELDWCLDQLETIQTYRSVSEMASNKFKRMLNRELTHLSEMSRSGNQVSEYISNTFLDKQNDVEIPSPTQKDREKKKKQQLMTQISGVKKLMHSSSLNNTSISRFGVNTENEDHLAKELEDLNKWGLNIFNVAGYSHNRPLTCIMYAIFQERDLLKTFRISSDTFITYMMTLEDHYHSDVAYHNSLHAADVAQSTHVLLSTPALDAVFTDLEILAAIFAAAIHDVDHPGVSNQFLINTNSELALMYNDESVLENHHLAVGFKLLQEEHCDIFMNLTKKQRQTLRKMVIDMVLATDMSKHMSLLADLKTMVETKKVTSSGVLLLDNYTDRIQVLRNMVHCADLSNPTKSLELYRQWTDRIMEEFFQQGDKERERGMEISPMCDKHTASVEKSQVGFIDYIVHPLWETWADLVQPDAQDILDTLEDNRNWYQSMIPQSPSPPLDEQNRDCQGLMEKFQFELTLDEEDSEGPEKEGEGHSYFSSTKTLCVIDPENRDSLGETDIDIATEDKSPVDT
The target in experiment [7] is Guanine nucleotide-binding protein G(i) subunit alpha-1 (Homo sapiens) (UniProt P63096). Kind of experiment: qHTS Assay for Inhibitors of RGS12 GoLoco Motif Activity (Green Fluorophore) (AID 879; active = well fitted curve in the direction sought with a large enough effect; an effect the other way counts as inactive or inconclusive; also: potency is read from the fitted curve at half-maximal effect). In short, it runs like this: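 Fluorescence polarization assay: 50 nM Gαi1 with 10 nM FITC-labeled RGS12 GoLoco peptide in 10 mM Tris pH 7.5, 150 mM NaCl, 0.1 mM GDP, 0.05% NP40, 10 min at room temperature with compound.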
Guanine nucleotide-binding protein G(i) subunit alpha-1 (Homo sapiens), sequence (P63096 whole entry, looked up): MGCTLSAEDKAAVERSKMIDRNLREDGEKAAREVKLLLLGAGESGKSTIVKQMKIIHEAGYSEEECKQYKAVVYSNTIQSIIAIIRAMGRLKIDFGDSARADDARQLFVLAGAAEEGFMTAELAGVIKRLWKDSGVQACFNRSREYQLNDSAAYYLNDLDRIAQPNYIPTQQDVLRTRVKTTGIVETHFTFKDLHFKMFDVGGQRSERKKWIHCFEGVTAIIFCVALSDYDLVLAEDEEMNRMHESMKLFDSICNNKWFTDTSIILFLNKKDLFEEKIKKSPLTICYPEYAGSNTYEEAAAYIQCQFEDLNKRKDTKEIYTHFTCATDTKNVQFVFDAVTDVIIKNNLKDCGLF
(qHTS replaces the single test concentration by a dilution series.)

For experiment [8], the target named is Cytochrome P450 3A4 (Homo sapiens) (UniProt P08684). Kind of experiment: qHTS Assay for Activators of Cytochrome P450 3A4 (AID 885; active = well fitted curve in the direction sought with a large enough effect; an effect the other way counts as inactive or inconclusive; also: nearly all actives have a fitted effect of over 65% in size). A digest of the protocol: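 Human CYP3A4 (20 nM) with Luciferin-PPXE at 25 uM (its KM) in 200 mM KPO4; 10 min compound preincubation, then NADPH regeneration and 60 min reaction at RT. Luciferin read by luminescence; normalized to 57 uM ketoconazole full inhibition.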

Experiment [9] has as its target Cytochrome P450 2D6 (Homo sapiens) (UniProt P10635). Kind of experiment: qHTS Assay for Inhibitors and Substrates of Cytochrome P450 2D6 (AID 891; active = well fitted curve in the direction sought with a large enough effect; an effect the other way counts as inactive or inconclusive;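 also: luciferin methyl ether substrate demethylated by CYP2D6 with NADPH regeneration; % is scaled to controls: 0 for no effect and ±100 for the full control effect; nearly all actives have a fitted effect of over 60% in size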). A digest of the protocol:
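Human CYP2D6 (5 nM) with 30 uM Luciferin-ME EGE (at Km) in 100 mM KPO4, compound preincubated 10 min, then NADPH regeneration system for 60 min at room temperature. Luciferin read by luminescence; normalized to 1.43 uM quinidine.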

Experiment [10] has as its target Cytochrome P450 2C19 (Homo sapiens) (UniProt P33261). Kind of experiment: qHTS Assay for Inhibitors and Substrates of Cytochrome P450 2C19 (AID 899; active = well fitted curve in the direction sought with a large enough effect; an effect the other way counts as inactive or inconclusive; also: % is scaled to controls: 0 for no effect and ±100 for the full control effect; nearly all actives have a fitted effect of over 60% in size). A digest of the protocol: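 Luminescent read-out of luciferin formed from Luciferin-H EGE (10uM, equal to KM). Enzyme 5nM in 50mM KPO4; compound added, 10 min at 37C, then NADPH regenerating system for 60 min at 37C. Full inhibition defined by 57uM ketoconazole.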

Experiment [11] in a line: qHTS Assay for Identification of Small Molecule Antagonists for Thrombopoietin (TPO) Signaling Pathway (AID 918; active = well fitted curve in the direction sought with a large enough effect; an effect the other way counts as inactive or inconclusive; also: potency is read from the fitted curve at half-maximal effect; nearly all actives have a fitted effect of over 60% in size). Particulars: TPO-dependent cell signaling reporter, antagonist mode. A digest of the protocol:
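Murine Ba/F3 cells expressing human TPO receptor and a Glycoprotein IIb promoter-luciferase reporter, IL-3-starved overnight, treated with compound plus TPO at EC50 (26 pM final). After 24 h at 37 C, luminescence read to detect inhibitors.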

In experiment [12] the target is Muscarinic acetylcholine receptor M1 (Rattus norvegicus) (UniProt P08482). Kind of experiment: qHTS Assay for Antagonists of Acetylcholine Muscarinic M1 Receptor: Kinetic Measurement of Intracellular Calcium Response (AID 943; active = well fitted curve in the direction sought with a large enough effect; an effect the other way counts as inactive or inconclusive; also: nearly all actives have a fitted effect of over 75% in size). A digest of the protocol: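 CHO cells expressing rat M1 receptor, Fluo-4 loaded, preincubated 10 min with compound, then stimulated with EC80 carbachol (100 nM final). Kinetic calcium fluorescence over 4 min; response taken as peak over basal signal.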
Muscarinic acetylcholine receptor M1 (Rattus norvegicus), sequence (P08482 whole entry, looked up): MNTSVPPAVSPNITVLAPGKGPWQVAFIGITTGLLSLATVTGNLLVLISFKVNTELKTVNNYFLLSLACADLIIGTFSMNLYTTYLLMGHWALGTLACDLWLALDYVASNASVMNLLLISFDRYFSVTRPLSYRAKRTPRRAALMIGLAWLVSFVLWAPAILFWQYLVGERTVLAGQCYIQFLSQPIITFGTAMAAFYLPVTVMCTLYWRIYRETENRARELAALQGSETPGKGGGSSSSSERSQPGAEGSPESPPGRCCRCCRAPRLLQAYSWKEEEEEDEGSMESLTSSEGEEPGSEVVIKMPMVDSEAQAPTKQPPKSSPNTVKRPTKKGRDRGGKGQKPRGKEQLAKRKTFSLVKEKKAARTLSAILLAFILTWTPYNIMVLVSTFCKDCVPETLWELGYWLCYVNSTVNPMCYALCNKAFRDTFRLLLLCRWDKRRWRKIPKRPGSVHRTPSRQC

Experiment [13] shares this target. Kind of experiment: qHTS Assay for Antagonists of Acetylcholine Muscarinic M1 Receptor: Measurement of IP-One Response (AID 944; active = well fitted curve in the direction sought with a large enough effect; an effect the other way counts as inactive or inconclusive; also: nearly all actives have a fitted effect of over 75% in size). A digest of the protocol:
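CHO cells stably expressing rat M1, pretreated 10 min with compound, then stimulated 30 min with carbachol at EC80 (200 nM) in LiCl-containing buffer pH 7.4; IP1 accumulation read by HTRF competition (665/620 nm).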

Experiment [14] addresses Pyruvate kinase (Leishmania mexicana) (UniProt Q27686). Kind of experiment: qHTS Validation Assay for Inhibitors of Leishmania Mexicana Pyruvate Kinase (AID 945; active = well fitted curve in the direction sought with a large enough effect; an effect the other way counts as inactive or inconclusive;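 also: 0% = DMSO only neutral control wells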). A digest of the protocol:
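qHTS eight-point titrations against 0.2 nM LmPYK (E451W) in imidazole buffer pH 7.2 with 0.5 mM PEP, 0.1 mM ADP; 1 h, room temperature. Readout: PKLight luminescence, normalized to neutral DMSO wells.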

For experiment [15], the target named is Alpha-galactosidase (Coffea arabica) (UniProt Q42656). Kind of experiment: Counterscreen for Glucocerebrosidase Inhibitors: qHTS Assay for Coffee Bean alpha-Galactosidase at pH 4.5 (AID 957; active = well fitted curve in the direction sought with a large enough effect; an effect the other way counts as inactive or inconclusive;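 also: plate controls were enzyme alone for no effect and no enzyme for full effect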). A digest of the protocol: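 Coffee bean enzyme (2 nM) with 80 uM 4-methylumbelliferyl alpha-D-galactopyranoside in 50 mM citric acid, 0.005% Tween-20, pH 4.5, 20 min at room temperature; compounds 0.7 nM–77 uM. Stopped at pH 10, fluorescence 365/440 nm; AC50 from Hill fits.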
Alpha-galactosidase (Coffea arabica), sequence (Q42656 whole entry, looked up): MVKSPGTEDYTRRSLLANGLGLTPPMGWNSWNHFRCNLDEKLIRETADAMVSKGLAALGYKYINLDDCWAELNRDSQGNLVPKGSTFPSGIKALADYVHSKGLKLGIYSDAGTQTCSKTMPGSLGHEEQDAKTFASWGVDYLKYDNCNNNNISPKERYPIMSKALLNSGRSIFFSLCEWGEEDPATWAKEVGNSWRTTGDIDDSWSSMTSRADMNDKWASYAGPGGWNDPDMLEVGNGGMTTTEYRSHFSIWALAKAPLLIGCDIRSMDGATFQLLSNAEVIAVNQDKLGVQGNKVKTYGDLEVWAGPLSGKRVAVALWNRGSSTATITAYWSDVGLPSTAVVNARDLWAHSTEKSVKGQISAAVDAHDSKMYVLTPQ
(In general: The purpose of a counterscreen is to sort out artefacts and off-target activity.)

The target in experiment [16] is Pyruvate kinase PKM (Homo sapiens) (UniProt P14618). Kind of experiment: qHTS Assay for Inhibitors of Human Muscle Pyruvate Kinase (AID 958; active = well fitted curve in the direction sought with a large enough effect; an effect the other way counts as inactive or inconclusive). In short, it runs like this:
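PKM2, human, >95% pure, 0.1 nM; PEP 0.5 mM (Km), ADP 0.1 mM; 50 mM imidazole pH 7.2, 50 mM KCl, 0.01% Tween 20, 0.05% BSA; 1 h RT; luciferase luminescence readout.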

The target in experiment [17] is Alpha-galactosidase A (Homo sapiens) (UniProt P06280). Kind of experiment: Counterscreen for Glucocerebrosidase Inhibitors: qHTS Assay for Human alpha-Galactosidase at pH 4.5 (AID 992; active = well fitted curve in the direction sought with a large enough effect; an effect the other way counts as inactive or inconclusive; also: 0% is about no effect). A digest of the protocol: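 Human enzyme (2 nM) with 80 uM 4-methylumbelliferyl alpha-D-galactopyranoside in 50 mM citric acid, 0.005% Tween-20, pH 4.5, 20 min at room temperature. Compounds 0.7 nM–77 uM; fluorescence Ex 365/Em 440 after pH 10 stop; AC50 from Hill fits.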
Alpha-galactosidase A (Homo sapiens), sequence (P06280 whole entry, looked up): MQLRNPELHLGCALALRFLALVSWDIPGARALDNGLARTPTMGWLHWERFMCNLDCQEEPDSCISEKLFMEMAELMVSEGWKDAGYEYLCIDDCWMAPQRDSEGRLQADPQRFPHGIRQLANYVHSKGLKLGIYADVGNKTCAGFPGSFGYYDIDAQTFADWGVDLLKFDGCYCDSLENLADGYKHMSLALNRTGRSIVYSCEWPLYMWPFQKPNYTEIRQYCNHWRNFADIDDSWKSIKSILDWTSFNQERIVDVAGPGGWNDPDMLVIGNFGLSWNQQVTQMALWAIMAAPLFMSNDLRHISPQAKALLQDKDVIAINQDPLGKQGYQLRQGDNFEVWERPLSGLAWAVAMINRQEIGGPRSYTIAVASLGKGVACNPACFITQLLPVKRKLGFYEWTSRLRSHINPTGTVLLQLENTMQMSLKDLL

Experiment [18] has as its target alpha-glucosidase (Oryza sativa, rice) (UniProt Q653V4). Kind of experiment: Counterscreen for Glucocerebrosidase Inhibitors: qHTS Assay for Rice alpha-Glucosidase at pH 5.0 (AID 997; active = well fitted curve in the direction sought with a large enough effect; an effect the other way counts as inactive or inconclusive;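 also: 0% = full activity with enzyme and -100% = basal without enzyme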). In short, it runs like this: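 Rice alpha-glucosidase (4 nM final) with 400 uM 4-methylumbelliferyl-alpha-D-glucopyranoside in citrate buffer pH 5.0, 20 min at room temperature, stopped at pH 10; fluorescence 365/440 nm, compounds 0.7 nM–77 uM, AC50 from Hill fits.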

Experiment [19] concerns the target Alpha-galactosidase (Coffea arabica) (UniProt Q42656). Kind of experiment: Counterscreen for Glucocerebrosidase Inhibitors: qHTS Assay for Coffee Bean alpha-Galactosidase at pH 5.9 (AID 998; active = well fitted curve in the direction sought with a large enough effect; an effect the other way counts as inactive or inconclusive;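 also: plate controls were uninhibited enzyme for no effect and no-enzyme basal signal for full effect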). A digest of the protocol: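 Green coffee bean enzyme (2 nM) with 4-methylumbelliferyl alpha-D-galactopyranoside (80 uM) in 50 mM citric acid, 0.005% Tween-20, pH 5.9, 20 min at room temperature; compounds 0.7 nM–77 uM. Stopped at pH 10, fluorescence Ex365/Em440; Hill-fit AC50.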

In experiment [20] the target is Mitogen-activated protein kinase 10 (Mus musculus) (UniProt Q61831). Kind of experiment: JNK3 AlphaScreen Assay (AID 530).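 Also: kinase came from lysate of stimulated human HepG2 cells; signal reports phosphorylation of biotinylated GST-cJun 1-79 at Ser73 with 10 µM ATP; % is scaled to controls: 0 for no effect and ±100 for the full control effect.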 In short, it runs like this: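 Pre-activated (IL-1β/TNFα) JNK3 in HepG2 lysates phosphorylates biotin-GST-cJun(1-79), 10 uM ATP; anti-phospho-cJun(Ser73) AlphaScreen read at room temperature, pH 7.6 Tris buffer. Compounds pre-incubated 15 min as titrations.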

Molecules are shown by their SMILES. Values without a mark were called inactive. Inconclusive results are not listed. Activity calls are given as the source filed them. Unless noted, calls follow the shape of the dose curve; as a rule, active = well fitted curve in either direction with a large enough effect (not every such curve was filed as active); inconclusive = small, poorly fitted or top-dose-only effect, or another doubt; inactive = flat fitted curve, though single readings scatter. Where only a bound is given, the exact number is not on record here.

Glucocorticoid receptor (Homo sapiens), sequence (P04150 whole entry, looked up): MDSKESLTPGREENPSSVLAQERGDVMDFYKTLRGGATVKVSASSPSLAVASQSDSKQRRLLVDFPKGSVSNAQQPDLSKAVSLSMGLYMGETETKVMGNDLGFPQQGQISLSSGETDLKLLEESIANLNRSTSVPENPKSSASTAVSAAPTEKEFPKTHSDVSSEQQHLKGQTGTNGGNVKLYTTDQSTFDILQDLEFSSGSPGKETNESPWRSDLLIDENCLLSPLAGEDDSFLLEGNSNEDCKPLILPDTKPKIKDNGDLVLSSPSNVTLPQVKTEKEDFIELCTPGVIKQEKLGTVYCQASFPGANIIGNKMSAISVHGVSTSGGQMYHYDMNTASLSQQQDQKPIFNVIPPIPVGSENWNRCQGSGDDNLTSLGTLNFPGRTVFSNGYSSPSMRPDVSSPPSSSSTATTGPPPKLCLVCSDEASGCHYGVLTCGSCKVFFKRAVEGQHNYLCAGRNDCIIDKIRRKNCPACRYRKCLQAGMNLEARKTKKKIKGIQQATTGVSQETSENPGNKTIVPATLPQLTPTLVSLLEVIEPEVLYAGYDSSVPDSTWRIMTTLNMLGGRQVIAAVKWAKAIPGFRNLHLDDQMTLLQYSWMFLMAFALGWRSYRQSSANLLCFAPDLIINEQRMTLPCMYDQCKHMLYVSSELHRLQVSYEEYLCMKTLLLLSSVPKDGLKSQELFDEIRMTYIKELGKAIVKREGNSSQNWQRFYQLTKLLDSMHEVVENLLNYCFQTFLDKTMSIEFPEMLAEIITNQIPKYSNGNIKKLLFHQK
Pyruvate kinase PKM (Homo sapiens), sequence (P14618 whole entry, looked up): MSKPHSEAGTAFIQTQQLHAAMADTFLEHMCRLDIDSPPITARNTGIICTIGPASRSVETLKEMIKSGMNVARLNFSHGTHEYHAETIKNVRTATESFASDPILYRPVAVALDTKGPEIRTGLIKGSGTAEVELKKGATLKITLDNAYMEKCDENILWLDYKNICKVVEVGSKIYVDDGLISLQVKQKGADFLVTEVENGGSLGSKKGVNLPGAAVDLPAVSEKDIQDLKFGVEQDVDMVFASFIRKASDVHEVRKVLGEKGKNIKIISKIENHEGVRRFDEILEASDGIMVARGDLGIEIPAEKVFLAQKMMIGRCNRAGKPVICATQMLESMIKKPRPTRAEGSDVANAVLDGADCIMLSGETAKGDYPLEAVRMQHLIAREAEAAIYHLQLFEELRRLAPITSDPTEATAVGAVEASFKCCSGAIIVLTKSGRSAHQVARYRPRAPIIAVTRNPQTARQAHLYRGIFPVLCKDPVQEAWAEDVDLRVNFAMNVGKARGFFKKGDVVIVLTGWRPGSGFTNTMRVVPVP
Cytochrome P450 2D6 (Homo sapiens), sequence (P10635 whole entry, looked up): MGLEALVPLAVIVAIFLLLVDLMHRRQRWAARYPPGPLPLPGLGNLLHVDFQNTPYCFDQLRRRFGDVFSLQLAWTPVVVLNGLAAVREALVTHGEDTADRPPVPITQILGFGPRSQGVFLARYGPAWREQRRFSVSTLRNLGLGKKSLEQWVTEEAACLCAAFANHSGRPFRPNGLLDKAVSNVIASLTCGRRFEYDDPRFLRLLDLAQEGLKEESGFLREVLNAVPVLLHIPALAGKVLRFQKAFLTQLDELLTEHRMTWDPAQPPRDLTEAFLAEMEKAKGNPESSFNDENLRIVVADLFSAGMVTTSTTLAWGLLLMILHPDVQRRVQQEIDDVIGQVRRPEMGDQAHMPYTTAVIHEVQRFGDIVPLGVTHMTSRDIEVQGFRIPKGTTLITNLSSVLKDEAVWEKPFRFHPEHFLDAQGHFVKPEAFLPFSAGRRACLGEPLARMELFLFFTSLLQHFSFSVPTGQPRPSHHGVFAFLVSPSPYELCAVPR
Pyruvate kinase (Leishmania mexicana), sequence (Q27686 2-499 E452W): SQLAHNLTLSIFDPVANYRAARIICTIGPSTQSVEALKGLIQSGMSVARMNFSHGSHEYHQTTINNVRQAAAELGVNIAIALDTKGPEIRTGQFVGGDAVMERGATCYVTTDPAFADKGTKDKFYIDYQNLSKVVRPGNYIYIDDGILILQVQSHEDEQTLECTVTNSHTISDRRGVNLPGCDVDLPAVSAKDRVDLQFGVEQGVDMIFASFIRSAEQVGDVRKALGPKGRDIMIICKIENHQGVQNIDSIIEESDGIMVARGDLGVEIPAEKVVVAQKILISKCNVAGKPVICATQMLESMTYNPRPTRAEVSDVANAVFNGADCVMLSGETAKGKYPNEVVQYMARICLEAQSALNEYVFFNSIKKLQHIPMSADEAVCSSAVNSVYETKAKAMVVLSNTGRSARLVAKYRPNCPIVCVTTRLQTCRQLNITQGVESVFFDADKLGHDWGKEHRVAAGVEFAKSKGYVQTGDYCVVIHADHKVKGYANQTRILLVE

On to `O=C1NCCN2CCCC12` (stereo not drawn), for which the values for the activity change, negative = inhibition in experiment [1] and in experiment [2] were 12% and -0.485%, respectively. The result in experiment [3] was inactive. Besides, the Potency in experiment [4] is more than 20.6 µM. Moreover, the activation in [5] is 9.17%.
Consider `Cc1c(N=Cc2c(O)n(CCc3ccccc3)c(=O)[nH]c2=O)c(=O)n(-c2ccccc2)n1C`, for which the activity change, negative = inhibition in experiment [1] is -11.1%. The result in [3] was inactive. Also, in [4], the Potency was more than 20.6 µM.
`O=C(CN1CCN(CCO)CC1)Nc1ccc(Cl)cc1C(=O)c1ccccc1`: the values for the activity change, negative = inhibition in experiment [1] and in experiment [2] were 3.2% and 5.95%, respectively. Also, in [3], the call was inactive. In [4], the Potency is more than 20.6 µM. In addition, in experiment [5], the activation is 0.98%.
Consider `CCOc1ccccc1-n1c(O)c(C=Nc2ccc(N(CC)CC)cc2)c(=O)[nH]c1=O`, for which, in experiment [1], the activity change, negative = inhibition was 3.1%. The outcome in experiment [3] was inactive. Also, the Potency in experiment [4] was more than 20.6 µM.
`N[C@@H](Cc1cc(O)c(O)cc1O)C(=O)O`: the activity change, negative = inhibition was -19.5% [at 38 µM] in experiment [1] and 3.11% [at 38 µM] in [2]. Besides, the Potency was more than 46 µM in experiment [4], 15.8 µM (active) in experiment [7] and 12.6 µM (active) in experiment [11]. For the same compound, the compound was classed as inactive in experiment [6], in [15], in [17], in experiment [18] and in experiment [19]. Also, the Potency result in experiment [8], in experiment [9], in [10], in experiment [12], in [13] and in [14] was “inactive” throughout. For the same compound, the Potency result in experiment [16] was “inactive”.
`CNc1ccc2oc(C[C@@H]3O[C@@]4(CC[C@H]3C)O[C@@H]([C@@H](C)C(=O)c3ccc[nH]3)[C@@H](C)C[C@H]4C)nc2c1C(=O)O`: the activity change, negative = inhibition in experiment [1] is 6.83% [at 38 µM]; in experiment [2], 90.4% [activator] [at 38 µM] (active). Further, the outcome in [3], in [20] and in experiment [6] was inactive.

These data come from PubChem BioAssay (NCATS).
